Measured values from PubChem BioAssay.
Calls of active or inactive are those of the source.

Key:
Albumin (Bos taurus) = Albumin (Bos taurus) (UniProt P02769); experiment: compounds binding labelled BSA control protein – biochemical, small-molecule microarray, Alexa647 label, 635/667 nm fluorescence, artefact control for SMM control protein annotation, profiling panel (AID 1118); details: BSA-A647 binding, fluorescence 635 nm, higher = more signal;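 note: score merges 667 nm emission intensity and signal-to-noise per printed compound spot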
[1] = probe aXIP binding to arrayed compounds – biochemical, NeuroSMM set, 635/667 nm fluorescence, primary screen (AID 1119); details: small-molecule microarray, higher = more signal, called active from +8 up or from −8 down;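 note: probe is the protein aXip251-270 applied at 1 µg/mL to compound-printed slides; binding of probe to printed compounds measured as 667 nm fluorescence plus signal to noise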
[2] = probe aNOTCH3 binding on compound microarray – biochemical, small-molecule microarray, 635/667 nm fluorescence, primary screen (AID 1120); details: higher = more signal;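 note: probe is a biotin-tagged antibody raised against NOTCH3 rather than NOTCH3 protein; score merges spot fluorescence near 667 nm with spot signal to noise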
[3] = probe aNOTCH2 binding on compound microarray – biochemical, small-molecule microarray, 635/667 nm fluorescence, primary screen (AID 1121); details: higher = more signal;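 note: score merges feature fluorescence read at 667 nm with its signal to noise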
[4] = target: Carbonic anhydrase 2 (Homo sapiens) (UniProt P00918); experiment: compounds binding carbonic anhydrase 2 – biochemical, small-molecule microarray, Alexa647-labelled CAII, profiling panel (AID 1122); details: CAII-A647 binding fluorescence, higher = more signal
[5] = COS7 lysate on small-molecule microarray, probe aHis, 635 nm (AID 1123); details: COS7 cell lysate, fluorescence, higher = more signal;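 note: z-score combines 667nm fluorescence intensity with signal-to-noise per printed compound spot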
[6] = probe aLAP1 signal on lysate-treated microarray – cell lysate, small-molecule microarray, COS7 lysate, primary screen (AID 1124); details: probe aLAP1, fluorescence, higher = more signal;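 note: lysate comes from COS7 cells expressing LAP1 and is applied at 0.3 µg/mL; score merges spot fluorescence near 667 nm with signal-to-noise over triplicate slides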
Sam68 (KHDRBS1) = experiment: compounds binding KHDRBS1 protein – biochemical, small-molecule microarray, 635 nm fluorescence, primary screen (AID 1125); details: higher = more signal;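 note: score merges 667 nm channel intensity with signal to noise over triplicate slides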
[7] = system: Chordin-like protein 2 (CHRDL2); experiment: compounds binding chordin-like 2 – biochemical, small-molecule microarray, 635 nm fluorescence, primary screen (AID 1126); details: fluorescence 635 nm, higher = more signal;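 note: printed compound slides probed with Chrdl2 protein at 4 µg/mL for 1 h at 4 C; score merges 667 nm emission intensity with signal to noise over three replicate slides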
[8] = target: Concanavalin-A (Canavalia ensiformis) (UniProt P02866); experiment: compounds binding concanavalin A lectin – biochemical, small-molecule microarray, Alexa647 label, 635 nm, artefact control for SMM control protein annotation, primary screen (AID 1127); details: ConA-A647 binding fluorescence, higher = more signal;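 note: z combines 667 nm emission intensity with signal-to-noise across three replicate slides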
[9] = compounds binding Alexa647 anti-His antibody – biochemical, small-molecule microarray, 635 nm fluorescence, artefact control for SMM control protein annotation, primary screen (AID 1128); details: higher = more signal;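 note: score merges feature fluorescence with signal-to-noise for each printed compound spot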
[10] = system: Human papillomavirus type 1a E7 protein (residues 1-88); experiment: HPV1a E7 small-molecule binders, primary screen, biochemical, small-molecule microarray, residues 1-88, 635 nm (AID 1129); details: small-molecule microarray binding, fluorescence 635 nm; higher = more signal
[11] = target: Focal adhesion kinase 1 (Homo sapiens) (UniProt Q05397); experiment: PTK2 protein binding on printed compound slides – biochemical, small-molecule microarray, 635/667 nm fluorescence, BSA, DTT, primary screen (AID 1130); details: 635 nm fluorescence, higher = more signal;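 note: composite of spot emission at 667 nm and signal to noise over triplicate slides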
[12] = system: Fibrinogen (Alexa647-labelled); experiment: Alexa647-fibrinogen binding to printed small molecules – biochemical, small-molecule microarray, 635/667 nm fluorescence, artefact control for SMM control-protein annotation, profiling panel (AID 1131); details: fibrinogen-A647 binding fluorescence, higher = more signal;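 note: z-score merges 667 nm fluorescence with per-spot signal-to-noise over triplicate slides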
[13] = target: Follistatin (Homo sapiens) (UniProt P19883); experiment: FST protein binding to printed compounds – biochemical, small-molecule microarray, 635/667 nm fluorescence, primary screen (AID 1132); details: 635 nm fluorescence, higher = more signal
[14] = target: Fibroblast growth factor 2 (Homo sapiens) (UniProt P09038); experiment: basic fibroblast growth factor binding to printed compounds – biochemical, small-molecule microarray, 635/667 nm fluorescence, primary screen (AID 1133); details: FGF2, fluorescence 635/667, higher = more signal
[15] = JC-1 mitochondrial potential readout, lung cancer cells – cell-based, A549, JC-1 fluorescence, basal, 24 h, 100 nL, profiling panel (AID 1138); details: higher = more signal;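 note: A549 lung adenocarcinoma cells under basal conditions with no added stimulus; test concentration not given here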
Lefty1 = Lefty1 protein binding to printed compounds – biochemical, small-molecule microarray, 635/667 nm fluorescence, primary screen (AID 1139); details: fluorescence 635/667, higher = more signal
[16] = system: wheat germ agglutinin (Triticum aestivum), Alexa647-labelled; experiment: Alexa647-WGA lectin binding to printed small molecules – biochemical, small-molecule microarray, 635/667 nm fluorescence, artefact control for SMM control-protein annotation, profiling panel (AID 1140); details: WGA-A647 binding, 635 nm fluorescence, higher = more signal;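 note: score merges 667 nm feature emission with signal to noise over triplicate slides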
[17] = target: Luciferin 4-monooxygenase (Photinus pyralis) (UniProt P08659); experiment: inhibition of purified Photinus pyralis luciferase – biochemical, luminescence, purified enzyme, 2006 set, primary screen (AID 1141); details: purified firefly luciferase, SteadyGlo luminescence, 30 min; higher = more signal, called active from +8 up or from −8 down;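 note: cell-free assay with purified firefly luciferase at 100 ng per well in PBS; test concentration not given here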
Chain of Luciferin 4-monooxygenase (Photinus pyralis) (P08659 whole entry, looked up): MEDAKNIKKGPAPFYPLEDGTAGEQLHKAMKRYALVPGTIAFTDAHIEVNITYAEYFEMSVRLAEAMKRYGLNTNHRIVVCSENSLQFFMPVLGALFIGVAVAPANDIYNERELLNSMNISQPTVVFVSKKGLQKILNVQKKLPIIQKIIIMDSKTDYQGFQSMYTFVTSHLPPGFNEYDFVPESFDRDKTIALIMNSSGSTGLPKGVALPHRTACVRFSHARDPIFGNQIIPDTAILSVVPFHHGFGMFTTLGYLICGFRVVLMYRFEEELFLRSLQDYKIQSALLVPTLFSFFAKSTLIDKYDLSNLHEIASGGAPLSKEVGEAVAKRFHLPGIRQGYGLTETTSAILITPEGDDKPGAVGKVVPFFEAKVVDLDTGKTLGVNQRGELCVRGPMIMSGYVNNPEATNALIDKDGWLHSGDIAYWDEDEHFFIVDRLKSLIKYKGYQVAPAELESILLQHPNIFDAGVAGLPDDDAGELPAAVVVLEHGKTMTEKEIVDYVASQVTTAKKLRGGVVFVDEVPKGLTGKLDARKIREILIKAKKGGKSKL

Chain of Follistatin (Homo sapiens) (P19883 whole entry, looked up): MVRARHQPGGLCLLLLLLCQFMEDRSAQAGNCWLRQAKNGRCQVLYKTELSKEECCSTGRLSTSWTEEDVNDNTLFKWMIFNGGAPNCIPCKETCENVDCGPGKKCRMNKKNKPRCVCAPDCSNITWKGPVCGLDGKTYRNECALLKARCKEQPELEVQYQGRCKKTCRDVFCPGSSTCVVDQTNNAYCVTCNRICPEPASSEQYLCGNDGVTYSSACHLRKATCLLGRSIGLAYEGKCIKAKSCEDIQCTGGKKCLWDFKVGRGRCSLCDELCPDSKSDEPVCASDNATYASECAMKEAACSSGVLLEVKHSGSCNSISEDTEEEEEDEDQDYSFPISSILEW
Chain of Albumin (Bos taurus) (P02769 whole entry, looked up): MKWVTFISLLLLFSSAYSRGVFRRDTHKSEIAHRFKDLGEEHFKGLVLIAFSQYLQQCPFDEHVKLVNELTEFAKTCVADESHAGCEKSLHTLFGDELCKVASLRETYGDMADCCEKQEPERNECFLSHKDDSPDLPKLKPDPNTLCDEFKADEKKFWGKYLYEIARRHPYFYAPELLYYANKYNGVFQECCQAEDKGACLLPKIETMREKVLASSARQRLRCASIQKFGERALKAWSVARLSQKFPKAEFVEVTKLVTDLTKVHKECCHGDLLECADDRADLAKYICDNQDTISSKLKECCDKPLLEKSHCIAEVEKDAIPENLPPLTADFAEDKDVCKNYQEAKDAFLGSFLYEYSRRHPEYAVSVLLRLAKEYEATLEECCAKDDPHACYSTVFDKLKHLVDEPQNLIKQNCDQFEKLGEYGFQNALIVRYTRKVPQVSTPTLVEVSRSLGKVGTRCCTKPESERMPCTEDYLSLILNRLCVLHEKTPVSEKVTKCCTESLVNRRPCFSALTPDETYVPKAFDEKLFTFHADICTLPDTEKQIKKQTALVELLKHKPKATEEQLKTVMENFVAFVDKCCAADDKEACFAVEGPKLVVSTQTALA
Chain of Concanavalin-A (Canavalia ensiformis) (P02866 whole entry, looked up): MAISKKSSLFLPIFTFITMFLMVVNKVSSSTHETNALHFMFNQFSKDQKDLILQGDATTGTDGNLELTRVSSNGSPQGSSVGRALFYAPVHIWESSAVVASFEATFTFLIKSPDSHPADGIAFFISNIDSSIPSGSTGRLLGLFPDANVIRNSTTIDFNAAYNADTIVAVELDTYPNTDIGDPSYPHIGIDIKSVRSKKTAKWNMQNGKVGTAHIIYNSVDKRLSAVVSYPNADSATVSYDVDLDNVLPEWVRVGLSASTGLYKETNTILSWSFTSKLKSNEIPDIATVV
Chain of Focal adhesion kinase 1 (Homo sapiens) (Q05397 whole entry, looked up): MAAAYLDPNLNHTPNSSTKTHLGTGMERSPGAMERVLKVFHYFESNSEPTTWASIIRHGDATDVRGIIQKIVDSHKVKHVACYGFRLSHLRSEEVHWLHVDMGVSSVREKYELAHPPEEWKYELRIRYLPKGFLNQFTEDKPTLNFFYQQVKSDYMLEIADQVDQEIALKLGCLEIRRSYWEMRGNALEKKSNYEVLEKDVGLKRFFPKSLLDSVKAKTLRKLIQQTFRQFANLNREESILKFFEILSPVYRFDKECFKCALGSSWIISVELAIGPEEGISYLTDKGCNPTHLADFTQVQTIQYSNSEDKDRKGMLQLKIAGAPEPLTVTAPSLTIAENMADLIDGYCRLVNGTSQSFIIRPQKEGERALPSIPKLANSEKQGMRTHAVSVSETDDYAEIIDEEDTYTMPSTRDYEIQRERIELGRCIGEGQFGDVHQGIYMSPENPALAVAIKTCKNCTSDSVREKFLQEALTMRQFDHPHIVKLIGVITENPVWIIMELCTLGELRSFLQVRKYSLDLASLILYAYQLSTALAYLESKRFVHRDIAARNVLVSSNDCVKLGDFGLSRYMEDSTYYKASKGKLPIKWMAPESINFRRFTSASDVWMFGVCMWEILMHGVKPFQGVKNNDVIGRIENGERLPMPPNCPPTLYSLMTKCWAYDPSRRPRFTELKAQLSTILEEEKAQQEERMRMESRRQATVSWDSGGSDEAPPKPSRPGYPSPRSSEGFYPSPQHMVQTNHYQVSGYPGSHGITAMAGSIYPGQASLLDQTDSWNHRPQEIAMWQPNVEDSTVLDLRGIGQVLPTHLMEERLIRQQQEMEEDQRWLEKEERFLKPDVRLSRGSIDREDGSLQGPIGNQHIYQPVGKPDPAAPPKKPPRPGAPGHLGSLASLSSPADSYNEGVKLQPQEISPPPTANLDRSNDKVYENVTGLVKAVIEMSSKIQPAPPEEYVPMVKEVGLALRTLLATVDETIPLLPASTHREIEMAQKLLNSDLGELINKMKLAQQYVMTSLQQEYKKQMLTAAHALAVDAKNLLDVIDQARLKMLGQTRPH
Chain of Fibroblast growth factor 2 (Homo sapiens) (P09038 whole entry, looked up): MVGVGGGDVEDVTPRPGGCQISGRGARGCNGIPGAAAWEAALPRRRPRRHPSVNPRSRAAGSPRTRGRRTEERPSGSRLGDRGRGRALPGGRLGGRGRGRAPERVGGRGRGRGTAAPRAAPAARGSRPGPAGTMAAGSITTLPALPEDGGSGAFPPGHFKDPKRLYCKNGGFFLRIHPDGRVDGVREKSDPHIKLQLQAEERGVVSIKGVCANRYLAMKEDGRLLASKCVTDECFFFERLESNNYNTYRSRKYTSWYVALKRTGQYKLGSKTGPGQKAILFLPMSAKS

Row | SMILES | composite z-score (Albumin (Bos taurus)) | composite Z-score [1] | composite z-score [2] | composite z-score [3] | composite z-score [4] | composite z-score [5] | composite z-score [6] | composite z-score (Sam68 (KHDRBS1)) | composite z-score [7] | composite z-score [8] | composite z-score [9] | composite z-score [10] | composite z-score [11] | composite z-score [12] | composite z-score [13] | composite z-score [14] | z-score [15] | composite z-score (Lefty1) | composite z-score [16] | z-score [17]
1 | Cc1ccc(S[C@]2(C(=O)NCCN3CCOCC3)CC(=O)N(C(C)C)[C@@H]2c2ccc(CO)cc2I)cc1 | -0.233 | 0.289 (inactive) | -0.0111 | -0.0391 | 0.288 | 1.19 | 0.933 | 0.949 | -0.975 | -0.452 | -1.03 | -0.636 | 0.218 | -1.09 | -0.453 | -0.706 | 1.94 | -0.816 | -0.581 | -1.3 (inactive)
2 | O=C1c2ccccc2[C@@]2(Cc3ccccc3N(CC(F)(F)F)C2=O)[C@H](c2ccc(CO)cc2)N1Cc1ccccc1 | -0.507 | -0.207 (inactive) | 0.0698 | -0.219 | -0.13 | -0.211 | 0.0163 | 0.166 | 0.62 | 0.0118 | -0.713 | -0.404 | -0.282 | -0.243 | 0.932 | 1.4 | -0.772 | 0.759 | 0.0111 | 0.746 (inactive)
3 | [N-]=[N+]=NCc1ccccc1C[C@]1(C(=O)N2CCCCC2)COC(c2ccc(OCCCO)cc2)=N1 | 0.744 | -0.838 (inactive) | -0.159 | -0.242 | 0.375 | 1.58 | -0.44 | 1.24 | 0.0846 | 0.984 | 1.13 | 1.07 | 0.401 | 0.932 | 0.687 | 0.765 | 2.45 | -0.432 | 0.827 | -1.71 (inactive)
4 | COc1ccc([Si](C)(C)[C@H]2[C@H](CC(=O)N3CCC[C@H]3CO)O[C@@]3(C(=O)N(Cc4cccc(N5CCCCC5=O)c4)c4ccccc43)[C@@H]2C)cc1 | 0.342 | 0.433 (inactive) | -0.318 | -0.161 | 0.462 | 1.83 | 0.648 | 1.31 | 1.19 | 1.13 | 0.999 | 0.989 | 0.79 | 0.732 | 1.08 | 1.52 | 3.51 | 1.36 | 0.442 | -1.5 (inactive)
5 | C=CCOC(=O)[C@@H]1[C@H]2C(=O)O[C@H](c3ccccc3)[C@H](c3ccccc3)N2[C@H](c2ccc(OCCOC(=O)[C@@H]3C[C@@H]4C(=O)N[C@@H](CC(C)C)C(=O)N4[C@@H]3c3ccc(O)cc3)cc2)[C@@]12C(=O)Nc1ccc(I)cc12 | -0.766 | 0.207 (inactive) | 1.3 | 0.443 | 0.536 | 1.37 | 0.166 | 1.28 | 1.1 | 1.17 | 1.52 | 1.2 | 0.601 | 0.666 | 1.44 | 1.26 | -1.58 | 1.44 | 0.182 | -0.248 (inactive)
6 | C=C(COC)/C(=C/C[C@@H](OC(C)=O)c1cccc(OCCO)c1)c1cnc2ccccc2c1 | 0.238 | -0.365 (inactive) | 0.0916 | -0.084 | 0.98 | 1.12 | 0.0842 | 0.965 | 1.42 | 0.877 | 0.309 | 0.75 | -0.012 | -0.657 | 1.42 | 1.2 | 0.031 | 1.24 | 1.04 | -1.11 (inactive)
7 | C=C(/C=C\CNS(=O)(=O)c1ccc(C)cc1)[C@H](O)[C@H]1CCCN1S(=O)(=O)c1ccccc1[N+](=O)[O-] | 0.678 | -0.429 (inactive) | 0.0026 | -0.147 | 0.319 | 0.119 | -0.538 | 0.127 | 0.411 | 0.152 | 0.721 | 0.427 | 0.445 | 0.191 | 0.216 | 0.272 | -0.321 | 0.177 | 0.878 | -1.1 (inactive)
8 | CC(C)(C)OC(=O)N1[C@@H](C=C(Br)Br)COC1(C)C | -0.121 | 0.274 (inactive) | 0.0522 | -0.104 | -0.0481 | 0.259 | 0.136 | 0.839 | 0.644 | 0.556 | 0.286 | 0.974 | -0.0276 | 0.592 | 0.652 | 0.65 | 0.206 | 0.519 | -0.0422 | -1.04 (inactive)
9 | CCCN1C(=O)[C@@]2(c3ccc([N+](=O)[O-])cc3)CC(=O)N(C3CCCCC3)[C@@H]2c2ccc(CO)cc21 | -0.328 | 2.02 (inactive) | -0.15 | -0.112 | -0.139 | 0.361 | -0.435 | 0.268 | 0.649 | 0.31 | 0.993 | -0.281 | 0.584 | -0.138 | 1.2 | 1.08 | -0.755 | 0.466 | 0.198 | 0.289 (inactive)
10 | C=CCNC(=O)[C@H]1[C@@H]2C(=O)O[C@@H](c3ccccc3)[C@@H](c3ccccc3)N2[C@@H](c2ccc(O)cc2)[C@]12C(=O)Nc1ccc(C#CCC(C(=O)OC)C(=O)OC)cc12 | 0.0574 | -0.209 (inactive) | -0.217 | 0.0098 | 0.649 | 1.23 | 0.877 | 0.421 | 0.952 | -0.273 | 2.01 | 1.08 | 0.144 | -0.078 | 0.636 | 0.497 | 0.243 | 0.0372 | -0.0126 | -1.37 (inactive)
11 | CC(C)C[C@@H]1NC(=O)[C@H]2C[C@@H](C(=O)O)[C@@H](c3cccc(OCCO)c3)N2C1=O | -0.371 | -0.12 (inactive) | -0.0014 | -0.0761 | 0.265 | 1.38 | 0.327 | 0.531 | 1.12 | 0.587 | 1.49 | 0.0559 | 0.119 | 0.267 | 1.3 | 1.66 | 0.951 | 0.797 | 0.325 | -1.07 (inactive)
